# Experimental data: PMC7862700, “An all-to-all approach to the identification of sequence-specific readers for epigenetic DNA modifications on cytosine”
# What was measured:
# Experiment in all cases: DAPPL (digital affinity profiling via proximity ligation, sequencing); 10 mM Tris-HCl pH 7.5, 50 mM NaCl, 1 mM DTT, 4% glycerol, room temperature, 30 min; GST-TFs on glutathione beads, 16-mer random dsDNA library, 0.1% formaldehyde crosslink after washing; high values mean tight binding
# Conditions in all cases: protein: recombinant; tags: N-terminal GST; dsDNA, one strand shown
# FLI1 = biological target: T1, FLI1 (Homo sapiens, UniProt Q01543 1-452)
# T1 sequence: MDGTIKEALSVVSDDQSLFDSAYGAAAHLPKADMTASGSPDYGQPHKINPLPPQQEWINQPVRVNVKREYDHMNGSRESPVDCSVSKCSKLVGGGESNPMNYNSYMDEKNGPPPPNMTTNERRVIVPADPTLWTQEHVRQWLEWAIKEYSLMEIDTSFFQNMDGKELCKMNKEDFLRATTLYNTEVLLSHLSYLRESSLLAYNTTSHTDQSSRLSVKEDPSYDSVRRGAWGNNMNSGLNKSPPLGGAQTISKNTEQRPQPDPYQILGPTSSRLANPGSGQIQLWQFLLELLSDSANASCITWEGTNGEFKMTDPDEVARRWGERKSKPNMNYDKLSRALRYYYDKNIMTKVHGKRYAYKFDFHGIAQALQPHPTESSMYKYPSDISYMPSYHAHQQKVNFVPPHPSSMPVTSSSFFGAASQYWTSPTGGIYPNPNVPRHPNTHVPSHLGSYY
# Summary of the method: (§1)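 Binding signal is each hexamer's read frequency for a factor divided by its frequency in the tag-only sample. The factors were GST-fused human transcription factors from yeast, captured on glutathione beads, DNA-barcoded and pooled with that sample. Pools were incubated with 200 nmole of a random double-stranded 16-mer DNA library in Tris/NaCl/DTT/glycerol buffer at room temperature for 30 min, then washed, crosslinked with 0.1% formaldehyde, proximity-ligated with BsaI/T4 ligase (1 h, 37 °C), PCR-amplified and sequenced on an Illumina NextSeq500.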
# GABPA = biological target: T2, GABPA (Homo sapiens, UniProt Q06546 1-454)
# T2 sequence: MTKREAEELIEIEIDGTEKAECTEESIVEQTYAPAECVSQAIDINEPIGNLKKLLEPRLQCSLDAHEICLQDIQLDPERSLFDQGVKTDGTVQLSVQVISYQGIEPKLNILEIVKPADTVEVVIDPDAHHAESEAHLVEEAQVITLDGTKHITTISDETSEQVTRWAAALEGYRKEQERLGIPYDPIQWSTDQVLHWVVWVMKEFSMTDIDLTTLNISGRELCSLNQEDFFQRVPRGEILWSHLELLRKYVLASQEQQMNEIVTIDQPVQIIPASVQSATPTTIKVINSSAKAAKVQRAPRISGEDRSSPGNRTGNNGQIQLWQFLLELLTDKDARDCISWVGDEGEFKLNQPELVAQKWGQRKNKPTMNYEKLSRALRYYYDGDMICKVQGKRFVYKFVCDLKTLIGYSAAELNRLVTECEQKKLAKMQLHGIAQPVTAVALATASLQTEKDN
# Summary of the method: as §1
# ERG = biological target: T3, ERG (Homo sapiens, UniProt P11308 1-479)
# T3 sequence: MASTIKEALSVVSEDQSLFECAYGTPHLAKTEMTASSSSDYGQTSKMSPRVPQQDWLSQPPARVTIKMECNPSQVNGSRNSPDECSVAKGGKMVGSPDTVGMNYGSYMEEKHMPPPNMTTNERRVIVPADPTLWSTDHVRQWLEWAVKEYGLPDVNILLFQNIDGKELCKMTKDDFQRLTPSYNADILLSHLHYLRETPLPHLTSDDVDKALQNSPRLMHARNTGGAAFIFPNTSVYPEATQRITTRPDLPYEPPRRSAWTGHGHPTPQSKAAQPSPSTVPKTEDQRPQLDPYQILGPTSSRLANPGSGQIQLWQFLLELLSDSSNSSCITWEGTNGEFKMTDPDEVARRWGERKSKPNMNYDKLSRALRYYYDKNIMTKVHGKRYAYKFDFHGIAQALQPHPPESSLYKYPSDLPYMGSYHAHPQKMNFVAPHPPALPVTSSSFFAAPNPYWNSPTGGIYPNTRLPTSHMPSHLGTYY
# Summary of the method: as §1
# ELF1 = ELF1 (Homo sapiens, UniProt P32519 1-619)
# Chain of ELF1 (P32519 whole entry): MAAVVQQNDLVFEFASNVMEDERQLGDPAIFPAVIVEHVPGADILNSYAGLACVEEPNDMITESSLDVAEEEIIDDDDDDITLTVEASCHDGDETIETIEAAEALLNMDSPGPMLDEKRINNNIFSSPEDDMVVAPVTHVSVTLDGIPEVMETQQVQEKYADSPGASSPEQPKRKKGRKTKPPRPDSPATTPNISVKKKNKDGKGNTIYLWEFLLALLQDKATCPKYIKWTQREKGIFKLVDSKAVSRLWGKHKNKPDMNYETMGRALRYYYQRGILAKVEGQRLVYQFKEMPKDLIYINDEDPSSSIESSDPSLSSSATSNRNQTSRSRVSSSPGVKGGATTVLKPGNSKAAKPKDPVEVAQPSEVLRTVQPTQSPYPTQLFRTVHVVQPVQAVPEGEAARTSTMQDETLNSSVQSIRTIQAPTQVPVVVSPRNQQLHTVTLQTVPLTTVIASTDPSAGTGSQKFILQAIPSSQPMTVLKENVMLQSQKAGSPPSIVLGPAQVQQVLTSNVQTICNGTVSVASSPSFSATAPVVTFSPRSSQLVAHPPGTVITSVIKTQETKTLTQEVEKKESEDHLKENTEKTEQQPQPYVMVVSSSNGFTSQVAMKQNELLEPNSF
# Summary of the method: as §1
# EHF = biological target: T4, EHF (Homo sapiens, UniProt Q9NZC4 1-300)
# T4 sequence: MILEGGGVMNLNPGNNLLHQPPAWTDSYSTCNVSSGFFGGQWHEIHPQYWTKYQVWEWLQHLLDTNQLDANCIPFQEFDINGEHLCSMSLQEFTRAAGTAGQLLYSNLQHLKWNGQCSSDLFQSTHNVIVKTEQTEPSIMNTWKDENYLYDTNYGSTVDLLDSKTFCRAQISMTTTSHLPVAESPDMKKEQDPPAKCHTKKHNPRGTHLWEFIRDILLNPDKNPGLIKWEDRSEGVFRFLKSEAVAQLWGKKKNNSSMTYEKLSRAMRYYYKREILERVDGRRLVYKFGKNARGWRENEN
# Summary of the method: as §1
# SPI1 = SPI1 (Homo sapiens, UniProt P17947 1-270)
# Summary of the method: as §1
# SPIB = SPIB (Homo sapiens, UniProt Q01892 1-262)
# Chain of SPIB (Q01892 whole entry): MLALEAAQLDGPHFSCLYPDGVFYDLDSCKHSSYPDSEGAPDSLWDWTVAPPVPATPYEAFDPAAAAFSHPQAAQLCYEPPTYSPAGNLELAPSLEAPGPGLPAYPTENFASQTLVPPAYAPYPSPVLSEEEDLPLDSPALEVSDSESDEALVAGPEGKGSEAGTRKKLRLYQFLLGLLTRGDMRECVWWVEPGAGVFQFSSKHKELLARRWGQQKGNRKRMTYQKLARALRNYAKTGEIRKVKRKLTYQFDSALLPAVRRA
# Summary of the method: as §1
# ELK3 = biological target: T5, ELK3 (Homo sapiens, UniProt P41970 1-407)
# T5 sequence: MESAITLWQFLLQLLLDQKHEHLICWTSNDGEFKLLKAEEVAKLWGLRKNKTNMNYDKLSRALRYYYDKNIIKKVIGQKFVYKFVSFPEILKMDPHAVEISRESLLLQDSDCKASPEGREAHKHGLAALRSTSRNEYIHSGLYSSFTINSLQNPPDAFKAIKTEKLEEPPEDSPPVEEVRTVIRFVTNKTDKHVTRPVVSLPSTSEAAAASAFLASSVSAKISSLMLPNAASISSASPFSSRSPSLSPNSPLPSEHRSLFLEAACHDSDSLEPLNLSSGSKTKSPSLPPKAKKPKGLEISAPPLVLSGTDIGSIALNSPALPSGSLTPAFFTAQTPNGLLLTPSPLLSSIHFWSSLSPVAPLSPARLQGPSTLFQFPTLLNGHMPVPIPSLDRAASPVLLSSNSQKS
# Summary of the method: as §1
# ELK4 = biological target: T6, ELK4 (Homo sapiens, UniProt P28324-2 1-405)
# T6 sequence: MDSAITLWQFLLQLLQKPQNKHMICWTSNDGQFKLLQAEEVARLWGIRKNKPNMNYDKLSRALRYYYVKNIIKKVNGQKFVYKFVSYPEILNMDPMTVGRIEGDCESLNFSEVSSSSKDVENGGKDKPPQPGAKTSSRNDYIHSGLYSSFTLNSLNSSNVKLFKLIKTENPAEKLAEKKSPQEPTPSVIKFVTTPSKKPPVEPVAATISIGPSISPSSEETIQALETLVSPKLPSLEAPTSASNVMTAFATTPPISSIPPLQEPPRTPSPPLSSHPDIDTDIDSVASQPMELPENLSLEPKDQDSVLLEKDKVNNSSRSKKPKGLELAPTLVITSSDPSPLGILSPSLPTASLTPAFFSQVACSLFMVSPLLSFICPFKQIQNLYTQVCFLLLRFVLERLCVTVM
# Summary of the method: as §1
# ETV2 = biological target: T7, ETV2 (Homo sapiens, UniProt O00321 1-342)
# T7 sequence: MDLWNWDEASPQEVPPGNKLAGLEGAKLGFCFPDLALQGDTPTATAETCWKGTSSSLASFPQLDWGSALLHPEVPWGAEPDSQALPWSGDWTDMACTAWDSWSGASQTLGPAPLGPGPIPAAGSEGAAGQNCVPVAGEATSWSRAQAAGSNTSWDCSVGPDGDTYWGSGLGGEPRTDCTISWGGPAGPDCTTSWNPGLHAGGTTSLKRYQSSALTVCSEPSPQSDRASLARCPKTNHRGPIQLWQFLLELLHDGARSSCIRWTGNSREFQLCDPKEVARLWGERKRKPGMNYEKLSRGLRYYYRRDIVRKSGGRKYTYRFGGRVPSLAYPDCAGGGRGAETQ
# Summary of the method: as §1
# ETV1 = ETV1 (Homo sapiens, UniProt P50549 1-477)
# Chain of ETV1 (P50549 whole entry): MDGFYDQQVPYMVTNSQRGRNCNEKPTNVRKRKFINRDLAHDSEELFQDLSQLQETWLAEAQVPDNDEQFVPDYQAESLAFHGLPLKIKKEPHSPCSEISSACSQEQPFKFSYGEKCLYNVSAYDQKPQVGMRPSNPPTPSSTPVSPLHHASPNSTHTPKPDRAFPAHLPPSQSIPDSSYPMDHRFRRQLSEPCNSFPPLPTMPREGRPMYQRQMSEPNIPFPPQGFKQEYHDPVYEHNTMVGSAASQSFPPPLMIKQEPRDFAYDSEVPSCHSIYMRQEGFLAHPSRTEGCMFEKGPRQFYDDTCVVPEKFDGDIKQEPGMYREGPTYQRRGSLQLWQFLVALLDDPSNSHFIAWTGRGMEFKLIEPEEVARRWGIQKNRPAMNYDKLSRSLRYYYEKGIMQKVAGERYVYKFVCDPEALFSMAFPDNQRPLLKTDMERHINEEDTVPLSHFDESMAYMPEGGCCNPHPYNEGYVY
# Summary of the method: as §1
# ERF = biological target: T8, ERF (Homo sapiens, UniProt P50548 1-548)
# T8 sequence: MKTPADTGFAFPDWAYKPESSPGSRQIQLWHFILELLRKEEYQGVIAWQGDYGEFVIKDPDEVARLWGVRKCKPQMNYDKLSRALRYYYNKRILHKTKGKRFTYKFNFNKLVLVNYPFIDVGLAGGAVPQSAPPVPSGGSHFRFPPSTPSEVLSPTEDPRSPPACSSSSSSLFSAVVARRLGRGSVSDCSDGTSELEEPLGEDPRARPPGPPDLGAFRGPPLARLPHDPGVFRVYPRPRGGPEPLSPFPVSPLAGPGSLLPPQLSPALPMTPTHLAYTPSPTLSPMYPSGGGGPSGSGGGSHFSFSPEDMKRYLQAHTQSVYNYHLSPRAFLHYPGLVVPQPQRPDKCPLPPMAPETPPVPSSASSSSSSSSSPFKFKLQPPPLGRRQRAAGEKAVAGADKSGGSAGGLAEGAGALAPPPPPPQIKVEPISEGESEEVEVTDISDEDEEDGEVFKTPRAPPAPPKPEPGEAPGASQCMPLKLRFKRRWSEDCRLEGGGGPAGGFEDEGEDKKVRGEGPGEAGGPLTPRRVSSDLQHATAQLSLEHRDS
# Summary of the method: as §1
# ETV3L = biological target: T9, ETV3L (Homo sapiens, UniProt Q6ZN32 1-361)
# T9 sequence: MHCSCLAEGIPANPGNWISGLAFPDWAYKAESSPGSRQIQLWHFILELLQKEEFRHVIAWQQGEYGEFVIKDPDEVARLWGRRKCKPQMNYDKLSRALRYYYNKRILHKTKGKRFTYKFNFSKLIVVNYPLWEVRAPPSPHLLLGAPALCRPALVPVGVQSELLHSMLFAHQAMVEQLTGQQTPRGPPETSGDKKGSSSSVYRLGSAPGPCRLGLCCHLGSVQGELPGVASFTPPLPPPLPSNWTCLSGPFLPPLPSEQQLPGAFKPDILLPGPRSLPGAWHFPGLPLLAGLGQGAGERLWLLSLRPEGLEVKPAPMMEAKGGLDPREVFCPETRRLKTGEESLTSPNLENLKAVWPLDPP
# Summary of the method: as §1
# ETV3 = biological target: T10, ETV3 (Homo sapiens, UniProt P41162-2 1-143)
# T10 sequence: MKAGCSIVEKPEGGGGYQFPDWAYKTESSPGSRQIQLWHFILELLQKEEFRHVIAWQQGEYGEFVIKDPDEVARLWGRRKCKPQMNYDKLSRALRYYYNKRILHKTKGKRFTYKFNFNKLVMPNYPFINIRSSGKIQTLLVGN
# Summary of the method: as §1
# ETV6 = ETV6 (Homo sapiens, UniProt P41212 1-452)
# Chain of ETV6 (P41212 whole entry): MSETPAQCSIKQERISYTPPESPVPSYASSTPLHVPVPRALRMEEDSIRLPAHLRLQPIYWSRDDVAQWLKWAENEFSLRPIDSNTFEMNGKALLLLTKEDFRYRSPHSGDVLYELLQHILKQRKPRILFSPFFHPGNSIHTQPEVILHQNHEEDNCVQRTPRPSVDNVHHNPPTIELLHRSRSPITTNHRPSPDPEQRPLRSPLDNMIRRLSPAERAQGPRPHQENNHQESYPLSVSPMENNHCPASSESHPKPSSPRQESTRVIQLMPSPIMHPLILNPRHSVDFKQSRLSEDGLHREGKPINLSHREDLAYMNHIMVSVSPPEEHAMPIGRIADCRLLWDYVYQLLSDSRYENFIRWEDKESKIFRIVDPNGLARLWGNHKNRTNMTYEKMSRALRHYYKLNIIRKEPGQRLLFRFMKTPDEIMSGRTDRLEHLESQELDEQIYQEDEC
# Summary of the method: as §1
Sequence,binding signal (FLI1),binding signal (GABPA),binding signal (ERG),binding signal (ELF1),binding signal (EHF),binding signal (SPI1),binding signal (SPIB),binding signal (ELK3),binding signal (ELK4),binding signal (ETV2),binding signal (ETV1),binding signal (ERF),binding signal (ETV3L),binding signal (ETV3),binding signal (ETV6)
CCTGGC,"1.03 fold enrichment (6-mer frequency, TF over GST control)","1.1 fold enrichment (6-mer frequency, TF over GST control)","1.15 fold enrichment (6-mer frequency, TF over GST control)","1.07 fold enrichment (6-mer frequency, TF over GST control)","1.04 fold enrichment (6-mer frequency, TF over GST control)","1.05 fold enrichment (6-mer frequency, TF over GST control)","1.03 fold enrichment (6-mer frequency, TF over GST control)","1.06 fold enrichment (6-mer frequency, TF over GST control)","1.13 fold enrichment (6-mer frequency, TF over GST control)","1.27 fold enrichment (6-mer frequency, TF over GST control)","1.04 fold enrichment (6-mer frequency, TF over GST control)","1.03 fold enrichment (6-mer frequency, TF over GST control)","1.08 fold enrichment (6-mer frequency, TF over GST control)","1.01 fold enrichment (6-mer frequency, TF over GST control)","1.08 fold enrichment (6-mer frequency, TF over GST control)"
GCCTGT,"1.02 fold enrichment (6-mer frequency, TF over GST control)",–,–,–,–,–,–,"1.03 fold enrichment (6-mer frequency, TF over GST control)","1.05 fold enrichment (6-mer frequency, TF over GST control)",–,–,–,–,"1.04 fold enrichment (6-mer frequency, TF over GST control)",–
